Reference: PubChem BioAssay (EPA / NIEHS)
Results filed as inconclusive are left out. Calls of active or inactive are those of the source. The calls were made as follows, unless noted: active = hit-call score of the fitted dose curve at least 0.9, where 1 is the maximum; inactive = score below 0.9.

Assays:
[1] = read-out: Protein phosphatase 2A (PPP2R4), PTPA (gene 5524); experiment: LTEA_HepaRG_PPP2R4: Life Technologies and Expression Analysis (LTEA) Assay for Protein phosphatase 2A (PPP2R4) using HepaRG (AID 2283522); settings: mRNA level, 48 h; actives raise or lower the signal
How it was run: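 Cells were plated, cultured 48 h, switched to serum-free induction medium, then dosed for 48 h (8 points, max 100 uM, 0.5% DMSO). RNA was isolated and PPP2R4 expression measured by TaqMan qRT-PCR.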

[2] = read-out: Phosphatase and tensin (PTEN), PTEN (gene 5728); experiment: LTEA_HepaRG_PTEN: Life Technologies and Expression Analysis (LTEA) Assay for Phosphatase and tensin (PTEN) using HepaRG (AID 2283523); settings: mRNA level, 48 h; actives raise or lower the signal
How it was run: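 Expression of PTEN is quantified in the human liver line HepaRG following two days of dosing (top concentration 100 uM, half-log dilutions, 0.5% DMSO). Values derive from bidirectional curve fitting relative to DMSO controls.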

[3] = read-out: solute carrier (SLC22A1), SLC22A1 (gene 6580); experiment: LTEA_HepaRG_SLC22A1: Life Technologies and Expression Analysis (LTEA) Assay for solute carrier (SLC22A1) using HepaRG (AID 2283524); settings: mRNA level, 48 h; actives raise or lower the signal
How it was run: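 Transcript induction or suppression of SLC22A1 in human HepaRG cultures is scored after 48 h chemical treatment, with DMSO (0.5%) as baseline for bidirectional fitting. Concentrations span eight half-log points topping at 100 uM.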

[4] = read-out: NAD(P)H dehydrogenase [quinone] 1 (NQO1), NQO1 (gene 1728); experiment: LTEA_HepaRG_NQO1: Life Technologies and Expression Analysis (LTEA) Assay for NAD(P)H dehydrogenase [quinone] 1 (NQO1) using HepaRG (AID 2283526); settings: mRNA level, 48 h; actives raise or lower the signal
How it was run: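 Transcript induction or suppression is quantified by qRT-PCR in human HepaRG liver cells dosed for 48 hours. Eight half-log concentrations topping at 100 uM are used, with 0.5% DMSO as vehicle and baseline.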

[5] = read-out: Nuclear factor erythroid 2-related factor 2 (Homo sapiens) (UniProt Q16236); experiment: LTEA_HepaRG_NFE2L2: Life Technologies and Expression Analysis (LTEA) Assay for Nuclear factor erythroid 2-related factor 2 (NFE2L2) Transcription Factor using HepaRG (AID 2283527); settings: mRNA level, 48 h; actives raise or lower the signal;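 also: TaqMan qRT-PCR transcript level normalised to ACTB GAPDH and POLR2A housekeeping genes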
How it was run: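 Human liver HepaRG line treated in duplicate for 48 h with an eight-point series topping at 100 uM. Gene expression of NFE2L2 by qRT-PCR, bidirectionally fitted against the vehicle control.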

[6] = read-out: succinate dehydrogenase complex iron sulfur subunit B (SDHB), SDHB (gene 6390); experiment: LTEA_HepaRG_SDHB: Life Technologies and Expression Analysis (LTEA) Assay for succinate dehydrogenase complex iron sulfur subunit B (SDHB) using HepaRG (AID 2283528); settings: mRNA level, 48 h; actives raise or lower the signal
How it was run: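 Readout is SDHB transcript level by qRT-PCR, normalised to three housekeeping genes and fitted bidirectionally against 0.5% DMSO vehicle. Human HepaRG cells were treated for 48 h at up to 100 uM.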

[7] = read-out: Signal transducer and activator of transcription 3 (Homo sapiens) (UniProt P40763); experiment: LTEA_HepaRG_STAT3: Life Technologies and Expression Analysis (LTEA) Assay for Signal transducer and activator of transcription (STAT3) using HepaRG (AID 2283529); settings: mRNA level, 48 h; actives raise or lower the signal
How it was run: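 In this transcriptional endpoint, HepaRG cultures receive test chemicals at up to 100 uM for 48 h, tested in duplicate. STAT3 mRNA is normalized to ACTB, GAPDH and POLR2A.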

[8] = read-out: solute carrier (SLCO1B1), SLCO1B1 (gene 10599); experiment: LTEA_HepaRG_SLCO1B1: Life Technologies and Expression Analysis (LTEA) Assay for solute carrier (SLCO1B1) using HepaRG (AID 2283530); settings: mRNA level, 48 h; actives raise or lower the signal
How it was run: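 HepaRG, serum-free induction medium, 48 h dosing, 8-pt half-log from 100 uM, 0.5% DMSO vehicle, duplicates. Readout: SLCO1B1 mRNA, qRT-PCR, ACTB/GAPDH/POLR2A normalization; up or down fit vs DMSO.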

[9] = read-out: sulfotransferase 2A1 (SULT2A1), SULT2A1 (gene 6822); experiment: LTEA_HepaRG_SULT2A1: Life Technologies and Expression Analysis (LTEA) Assay for sulfotransferase 2A1 (SULT2A1) using HepaRG (AID 2283531); settings: mRNA level, 48 h; actives raise or lower the signal
How it was run: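 Transcript levels of SULT2A1, quantified by qRT-PCR and normalized to three housekeeping genes, serve as the readout. Human HepaRG cultures receive test chemicals for 48 h at up to 100 uM in half-log steps, with 0.5% DMSO vehicle.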

[10] = read-out: Transforming Growth Factor (TGFA), TGFA (gene 7039); experiment: LTEA_HepaRG_TGFA: Life Technologies and Expression Analysis (LTEA) Assay for Transforming Growth Factor (TGFA) using HepaRG (AID 2283532); settings: mRNA level, 48 h; actives raise or lower the signal
How it was run: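 Gene expression of TGFA was quantified by qRT-PCR after human HepaRG cells were treated for 48 h with test chemicals (eight concentrations, highest 100 uM, 0.5% DMSO). Activity in either direction was fitted relative to DMSO.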

TIMP1, TIMP1 (gene 7076) = experiment: LTEA_HepaRG_TIMP1: Life Technologies and Expression Analysis (LTEA) Assay for TIMP1 using HepaRG (AID 2283534); settings: mRNA level, 48 h; actives raise or lower the signal;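 also: TaqMan qRT-PCR signal normalized to ACTB GAPDH and POLR2A housekeeping genes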
How it was run: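 Readout is TIMP1 mRNA level measured by qRT-PCR and normalized to three housekeeping genes. Human HepaRG cells were treated for 48 h in duplicate at eight concentrations up to 100 uM (0.5% DMSO); gain or loss fitted against DMSO.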

[11] = read-out: Tumor necrosis factor receptor 1 (TNFRSF1A), TNFRSF1A (gene 7132); experiment: LTEA_HepaRG_TNFRSF1A: Life Technologies and Expression Analysis (LTEA) Assay for Tumor necrosis factor receptor 1 (TNFRSF1A) using HepaRG (AID 2283535); settings: mRNA level, 48 h; actives raise or lower the signal
How it was run: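 Read-out is TNFRSF1A transcript level by TaqMan qRT-PCR, normalized to three housekeeping genes, scored as gain or loss of signal versus 0.5% DMSO. Human HepaRG cells received test chemicals for 48 h at up to 100 uM (half-log series).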

[12] = read-out: Thyroid Hormone Responsive (THRSP), THRSP (gene 7069); experiment: LTEA_HepaRG_THRSP: Life Technologies and Expression Analysis (LTEA) Assay for Thyroid Hormone Responsive (THRSP) using HepaRG (AID 2283536); settings: mRNA level, 48 h; actives raise or lower the signal
How it was run: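 Cell model: human HepaRG, approx. 100,000 cells/well, 0.5% DMSO vehicle. Exposure lasts 48 h; phenobarbital 1 mM serves as induction positive control. Gene expression is measured by qRT-PCR against three endogenous control genes.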

[13] = read-out: UDP glucuronosyltransferase (UGT1A1), UGT1A1 (gene 54658); experiment: LTEA_HepaRG_UGT1A1: Life Technologies and Expression Analysis (LTEA) Assay for UDP glucuronosyltransferase (UGT1A1) using HepaRG (AID 2283538); settings: mRNA level, 48 h; actives raise or lower the signal
How it was run: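 Cells are plated, cultured 48 h, switched to serum-free induction medium, then dosed 48 h at eight concentrations (max 100 uM, 0.5% DMSO). RNA is isolated and UGT1A1 expression measured by qRT-PCR; changes versus DMSO are fitted in both directions.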

[14] = read-out: UDP glucuronosyltransferase (UGT1A6), UGT1A6 (gene 54578); experiment: LTEA_HepaRG_UGT1A6: Life Technologies and Expression Analysis (LTEA) Assay for UDP glucuronosyltransferase (UGT1A6) using HepaRG (AID 2283539); settings: mRNA level, 48 h; actives raise or lower the signal
How it was run: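 HepaRG, 48 h post-plating switch to serum-free induction medium; chemical 48 h, 100 uM top, half-log x8, duplicate, 0.5% DMSO. Phenobarbital 1mM induction control. UGT1A6 mRNA by TaqMan qRT-PCR; gain/loss fit vs DMSO.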

[15] = read-out: X-box binding protein 1 (XBP1), XBP1 (gene 7494); experiment: LTEA_HepaRG_XBP1: Life Technologies and Expression Analysis (LTEA) Assay for X-box binding protein 1 (XBP1) using HepaRG (AID 2283540); settings: mRNA level, 48 h; actives raise or lower the signal
How it was run: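 Transcript levels of XBP1, measured by qRT-PCR and normalised to three housekeeping genes, were fitted bidirectionally relative to 0.5% DMSO controls. Human HepaRG cells received eight-point half-log dilutions from 100 uM for 48 h.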

[16] = LTEA_HepaRG_LDH_cytotoxicity: Cytotoxicity Assessment in the Life Technologies and Expression Analysis (LTEA) Assay (AID 2283563; active = hit-call score of the fitted dose curve at least 0.9, where 1 is the maximum)
How it was run: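 Cells were thawed and plated for 48 h. Medium was then replaced with serum-free induction medium. Chemicals (8 half-log points, maximum 100 uM, 0.5% DMSO) were added in duplicate for 48 h, after which spent medium was assayed for LDH.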

[17] = ATG_XTT_Cytotoxicity: Cytotoxicity Assessment in the Attagene TRANS-FACTORIAL HepG2 Assay (AID 2283584; active = hit-call score of the fitted dose curve at least 0.9, where 1 is the maximum)
How it was run: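 Cells: human HepG2, transiently transfected with MRTU reporter constructs. Exposure 24 h. Readout: XTT, cell number. Baseline/neg ctrl DMSO; loss-of-signal scored.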

Measured: outcome

Nuclear factor erythroid 2-related factor 2 (Homo sapiens), sequence (Q16236 whole entry, looked up): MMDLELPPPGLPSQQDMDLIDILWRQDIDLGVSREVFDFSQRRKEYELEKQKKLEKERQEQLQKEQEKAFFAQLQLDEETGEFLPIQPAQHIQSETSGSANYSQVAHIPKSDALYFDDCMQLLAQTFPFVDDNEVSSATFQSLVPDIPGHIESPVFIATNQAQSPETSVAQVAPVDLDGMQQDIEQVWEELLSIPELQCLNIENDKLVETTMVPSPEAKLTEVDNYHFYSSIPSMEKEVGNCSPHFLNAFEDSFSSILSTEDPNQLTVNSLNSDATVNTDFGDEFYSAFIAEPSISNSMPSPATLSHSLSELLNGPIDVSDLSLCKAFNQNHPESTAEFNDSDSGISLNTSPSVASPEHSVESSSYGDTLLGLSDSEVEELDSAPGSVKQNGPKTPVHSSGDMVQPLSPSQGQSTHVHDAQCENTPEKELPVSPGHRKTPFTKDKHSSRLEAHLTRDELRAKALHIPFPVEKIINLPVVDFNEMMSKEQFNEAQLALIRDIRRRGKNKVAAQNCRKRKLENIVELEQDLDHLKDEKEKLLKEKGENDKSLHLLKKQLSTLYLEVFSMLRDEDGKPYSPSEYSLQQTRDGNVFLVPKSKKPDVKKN
Signal transducer and activator of transcription 3 (Homo sapiens), sequence (P40763 whole entry, looked up): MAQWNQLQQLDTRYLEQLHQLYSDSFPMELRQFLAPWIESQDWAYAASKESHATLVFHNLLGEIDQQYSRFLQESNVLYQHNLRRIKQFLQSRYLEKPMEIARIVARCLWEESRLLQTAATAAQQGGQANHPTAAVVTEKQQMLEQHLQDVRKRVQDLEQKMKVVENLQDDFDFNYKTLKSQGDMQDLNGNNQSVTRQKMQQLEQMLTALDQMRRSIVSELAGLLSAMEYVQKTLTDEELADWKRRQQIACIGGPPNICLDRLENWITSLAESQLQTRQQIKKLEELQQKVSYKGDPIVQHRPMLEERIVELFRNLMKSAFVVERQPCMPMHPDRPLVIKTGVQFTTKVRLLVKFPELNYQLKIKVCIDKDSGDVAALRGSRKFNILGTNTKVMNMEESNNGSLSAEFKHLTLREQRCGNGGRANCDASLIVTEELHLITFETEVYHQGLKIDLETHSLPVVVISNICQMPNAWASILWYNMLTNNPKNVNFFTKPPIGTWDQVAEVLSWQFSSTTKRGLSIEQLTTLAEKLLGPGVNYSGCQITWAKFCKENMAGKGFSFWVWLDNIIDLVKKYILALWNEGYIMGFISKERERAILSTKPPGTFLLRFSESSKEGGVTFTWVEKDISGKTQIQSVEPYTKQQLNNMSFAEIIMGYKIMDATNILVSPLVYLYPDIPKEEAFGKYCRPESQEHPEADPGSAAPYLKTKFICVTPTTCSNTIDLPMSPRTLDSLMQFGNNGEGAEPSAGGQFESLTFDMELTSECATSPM

CN(C)C(=S)S
inactive: all assays above
